Data: PubChem BioAssay (NCATS)
Inconclusive results are not listed. A number with no mark means an inactive call. Active and inactive are the calls of the source. Calls follow the shape of the dose curve; as a rule, active = well fitted curve in either direction with a large enough effect (not every such curve was filed as active); inconclusive = small, poorly fitted or top-dose-only effect, or another doubt; inactive = flat fitted curve, though single readings scatter.

test: NFAT Signaling Pathway (AID 444); settings: Jurkat NFAT-bla M1, carbachol, beta-lactamase ratio, 5 h; at 38 µM (top of the series) unless noted;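 also: carbachol stimulus at about its EC50 of 1 µM final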
How it was run: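 Jurkat cells with NFAT-driven β-lactamase reporter and co-expressed M1 receptor, stimulated with carbachol (final 1 uM, ~EC50), compound titration, 5 h at 37 °C. CCF4 loaded 1 h at RT; 460/530 nm ratio gave %activity and AC50.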
% is scaled to controls: 0 for no effect and ±100 for the full control effect.

**Q.** With CCCn1c(=O)c2[nH]c(C3CCCC3)nc2n(CCCOC(=O)c2ccc(S(=O)(=O)F)cc2)c1=O as the compound, how does the activity change, negative = inhibition read?
**A.** -34.5%

**Q.** Which activity change, negative = inhibition does the source give for CCN(CCCl)Cc1ccccc1Br here?
**A.** -24.5%

**Q.** With c1ccc2c(c1)[I+]c1ccccc1-2 as the compound, how does the activity change, negative = inhibition read?
**A.** -17.4%

**Q.** With CN1[C@@H]2CC[C@H]1CC(OC1c3ccccc3CCc3ccccc31)C2 (some centres undefined) as the compound, how does the activity change, negative = inhibition read?
**A.** -67.9% [at 17.2 µM] (active)
